Bioassay records: PubChem, National Center for Advancing Translational Sciences (NCATS)
Compounds with a hit are over-represented: about 7.3% of the library has one in this group of screens.
VACV mCherry inh = qHTS for Stage-Specific Inhibitors of Vaccinia Orthopoxvirus: mCherry Reporter Primary qHTS | Vaccinia virus mCherry reporter infection, fluorescence | Potency, µM (highest dose often 36.5 µM), usual class: inhibitors | 0.63% of 310,000 active; calls by dose curve; tested in A549 cells; note: nearly all actives have a fitted effect of over 35% in size
Vaccinia Venus = qHTS for Stage-Specific Inhibitors of Vaccinia Orthopoxvirus: Venus Reporter Primary qHTS | Vaccinia virus Venus reporter expression, fluorescence | Potency, µM (highest dose often 36.5 µM), actives largely listed as inhibitors | 0.46% of 330,000 active | AID 720580, 2013; calls by dose curve; tested in A549 cells; note: nearly all actives have a fitted effect of over 30% in size
FMDV antiviral = High Throughput Screening for Foot and Mouth Disease Virus Antivirals; FMDV antiviral cell-based qHTS; Potency, µM (doses to about 57.9 µM), hits mostly inhibitors; 1.2% of 410,000 active; AID 1159524, 2015; calls by dose curve; tested in HEK293T cells; note: read-out not given here; nearly all actives have a fitted effect of over 45% in size
HCV inhibitor = qHTS Assay for Inhibitors of Hepatitis C Virus (HCV); Huh7.5.1 HCVcc-Cre infection, luciferase reporter, 44 h; Potency, µM (top dose mostly 41.8 µM), most hits filed as inhibitors; 3.4% of 340,000 active; active = well fitted inhibition curve with a large enough effect; inconclusive = small, poorly fitted or top-dose-only effect, or another doubt; inactive = no such curve, though single readings can be large or run the other way
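Whole-lifecycle infectious HCVcc-Cre system; cells 1,000/well, compound then virus (~0.5 moi) added 4 h after plating, 44 h culture. Luciferase read 15 sec following 15 min substrate incubation, room temp.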
HCMV antiviral = qHTS Assay for inhibitors of the human cytomegalovirus (HCMV); AID 1259415, 2018; 4.5% of 410,000 active; activity change, negative = inhibition, % at 57.5 µM; HFF cells, HCMV-luciferase reporter, 72 h; stronger effect = lower value; in the data active = activity change below about -60%; inconclusive = no clear call, values can overlap the other calls; inactive = above about -39%
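Screen run at 2 compound doses on HFFs infected with reporter HCMV, MOI 1 PFU/cell. Luciferase activity from cell lysates at 72 h post infection gave inhibition relative to buffer-only and Salinomycin wells.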
Numbers stand for hits; – = inactive; ? = inconclusive; · = no result given; [ ] = another dose, or the depositor's remark.

SMILES	VACV mCherry inh	Vaccinia Venus	FMDV antiviral	HCV inhibitor	HCMV antiviral
CN(C)CCN(Cc1ccco1)C(=O)c1oc2ccccc2c1NC(=O)c1ccccc1	–	–	–	·	-61
Cc1cccc(CN2CCN(C3CN(CCc4ccccc4)S(=O)(=O)C3)CC2)c1 (configuration not stated)	–	–	–	·	-62.9
CCc1nc2ccccc2c(C(=O)OCC(=O)Nc2cccc(S(=O)(=O)N3CCOCC3)c2)c1C	·	·	20µM	11.2µM	–
COc1ccccc1N1CCN(c2nc(CNC(=O)c3sc(C)nc3C)nc3ccccc23)CC1	–	–	?	·	·
CCCCCCc1ccc(N2C[C@H](CCCCC)[C@@H](CC(=O)NCc3ccc(OC)cc3)C2=O)cc1	–	?	–	–	–
Cc1ccc(-n2nnnc2Sc2nc([N+](=O)[O-])nn2C)cc1	–	?	?	–	–
CC1=C(C(=O)OCc2ccccc2)C(c2cccc(Br)c2)NC(=O)N1 (configuration not stated)	·	·	?	–	–
Cc1ccccc1CNC(=O)Cc1ccc(NC(=O)N2CCCCc3ccccc32)cc1	–	–	–	·	–
CC(=O)N1CCN(c2ccc(NCc3ccccc3)cc2)CC1	·	·	–	–	–
COc1ccc(/C=C(/NC(=O)c2cccs2)C(=O)N2CCOCC2)cc1OC	–	–	–	–	–
COc1ccc(Nc2nc(N3CCN(S(=O)(=O)N(C)C)CC3)nc3ccccc23)cc1	·	·	–	11.2µM	-84.7
CC(=O)NC(CC(C)C)C(=O)NC(Cc1ccccc1)C(N)=O (configuration not stated)	·	·	–	–	·
C=CCCC(=O)Nc1nc(C)c(-c2csc(Nc3cc(OC)ccc3OC)n2)s1	?	?	–	3.16µM	–
COc1ccccc1-c1csc(NC(=O)c2ccc(N3C(=O)CCC3=O)cc2)n1	·	·	18µM	–	–
Cc1ccc(C)c(NC(=O)CSc2nnc(CSc3nc(C)cc(C)n3)n2Cc2ccco2)c1	·	·	–	–	–
COc1ccc(N(CC(=O)Nc2ccc(S(=O)(=O)N3CCOCC3)cc2)S(=O)(=O)c2ccccc2)cc1	·	–	–	4µM	–
O=C(CC1N=C2c3ccccc3N=C(SCc3cccc(Cl)c3)N2C1=O)NC1CCCCC1 (configuration not stated)	–	–	–	·	–
O=C(C1CCC1)N1CC(=O)N2[C@H](CO)[C@@H](c3ccc(Br)cc3)[C@@H]2C1	·	·	·	·	–
Cc1oc(-c2cccc(NC(=O)c3ccccn3)c2)nc1CNC(=O)c1ccc(C(F)(F)F)cc1	–	–	–	·	·
CCNc1ccc(Br)cc(C(=O)/C=C/c2ccccc2Cl)c1=O	·	·	?	12.6µM	-102.8
COC(=O)[C@@H]1CCCN1C(=O)c1cc(NC(=O)c2ccccc2)cc2ncn(C3CCCC3)c12	–	–	–	·	·
COc1ccc(CN(C)C(=O)c2cccc(NC(=O)CC3SC(N4CCCCC4)=NC3=O)c2)c(OC)c1 (configuration not stated)	?	–	20µM	8.9µM	-77
CC1CN(c2ccc(Cl)cc2)c2nc3c(c(=O)n(CC(=O)O)c(=O)n3C)n2C1 (configuration not stated)	–	–	–	·	–
CCOc1ccc(-n2cc(-c3ccccc3)c3c(NCCc4ccccc4)ncnc32)cc1	–	–	–	·	–
Cc1ccc(OCC(=O)OCc2cc(=O)n3nc(-c4cccs4)sc3n2)cc1C	–	–	–	·	–
SMILES	VACV mCherry inh	Vaccinia Venus	FMDV antiviral	HCV inhibitor	HCMV antiviral
C[C@H](CO)N1C[C@H](C)[C@@H](CN(C)S(=O)(=O)c2ccc(F)cc2)Oc2ccc(NC(=O)Nc3ccccc3)cc2C1=O	–	–	–	–	–
COc1nc(N/N=C/c2ccc(-c3ccccc3[N+](=O)[O-])o2)nc(N2CCOCC2)n1	–	–	–	11µM	–
Cc1noc(C)c1CSCC(=O)N1CCN(c2ccc(F)cc2)CC1	?	–	?	?	-60.3
O=C(NCc1ccccc1Cl)c1ccc(CSCc2cccc(F)c2)o1	–	–	–	·	–
CC1(C(=O)NCc2cccnc2)CCC(=O)N1CCc1ccccc1 (configuration not stated)	–	–	–	–	-97
O=C(Nc1ccc(OC(F)(F)F)cc1)Nc1cccc([N+](=O)[O-])c1	10µM	10µM	–	?	-104
COc1cccc(CN(C)C(=O)c2cccc(S(=O)(=O)N3CCN(c4ccccc4)CC3)c2)c1OC	·	·	17.8µM	7.08µM	-70.4
CCC1=Nc2cc(C(=O)NCCCOC)ccc2Sc2ccc(Br)cc21	?	?	–	·	-87.4
COc1ccc(Oc2nc(-c3ccncc3)nc3ccccc23)cc1	–	–	?	?	–
O=C(Nc1ccc2nc(-c3cccs3)c(-c3cccs3)nc2c1)N1CCCCC1	–	–	·	·	·
CCOc1ccccc1CNC(=O)CCn1c(=O)c2cccn2c2ccc(F)cc21	–	–	–	·	?
O=C(Nc1ccc(S(=O)(=O)N2CCCC2)cc1)c1ccc(F)cc1	–	–	–	–	–
COc1ccc(Nc2nc(-c3ccncc3)nc3ccccc23)cc1	–	–	–	6.31µM	–
Cc1ccccc1NC(=O)Cn1c(=O)n(Cc2ccco2)c(=O)c2cccnc21	–	–	–	·	–
CCOc1ccc(NC(=O)CC2C(=O)N(c3ccc(C)cc3)C(=O)N2Cc2ccc(OC)cc2)cc1 (configuration not stated)	–	–	–	·	–
COc1ccc(-n2c(C)cc(C(=O)COc3ccc(C)nc3[N+](=O)[O-])c2C)cc1	–	–	?	?	-90.0
CCCc1nc(SCC(=O)N2CCCC2)c2ccccc2n1	·	·	?	–	-89
CCN(CC)CCOC(=O)c1ccc(N/C=C(/C#N)c2nc(-c3ccc(OC)cc3)cs2)cc1	–	–	–	?	-77
CCc1ccc(C2NC(=S)NC3=C2C(=O)CC(C)(C)C3)cc1 (configuration not stated)	–	–	–	–	–
COc1ccc2nc(-c3ccccc3)nc(SC)c2c1	–	?	–	11.2µM	–
CCCCCCOc1ccc(NC(=O)CC2C(=O)N(CC)C(=S)N2Cc2ccco2)cc1 (configuration not stated)	?	?	–	?	-90.2
CC1Cc2cc(-c3csc(NC(=O)Cc4ccccc4)n3)ccc2N1S(C)(=O)=O (configuration not stated)	?	?	·	0.71µM	-98
C[C@@H]1CN([C@H](C)CO)C(=O)c2cc(NC(=O)Nc3ccc(C(F)(F)F)cc3)ccc2O[C@H]1CN(C)Cc1ccc(Cl)c(Cl)c1	?	10µM	–	–	-96.6
CCOc1ccccc1CNC(=O)CCn1cccn1	–	–	–	·	–
O=C(Oc1c(-c2ccccc2)c(=O)n2c3c(cccc13)CC2)c1cccc([N+](=O)[O-])c1	–	–	–	–	-72
COc1cccc(Nc2nc(-c3ccccc3O)nc3ccccc23)c1	·	·	–	?	–
